Experimental findings from ChEMBL document CHEMBL5308504, “Tm Shift (DSF) assay results for EUbOPEN Chemogenomics Library” (2023) are described below.

Where “and” joins values, the source holds several entries; their conditions need not be identical. Equal entries are not always repeated.

The term ΔTm denotes the shift of the melting midpoint relative to a reference.

Assay [1] concerns the target Bromodomain-containing protein 4 (Homo sapiens) (UniProt O60885). As to conditions: Compound concentration 20.0 uM, Protein concentration 2.0 uM, Result type QC Liability.
In assay [2] the target is T1, Transcription intermediary factor 1-alpha (Homo sapiens) (UniProt O15164).
T1 sequence (whole entry): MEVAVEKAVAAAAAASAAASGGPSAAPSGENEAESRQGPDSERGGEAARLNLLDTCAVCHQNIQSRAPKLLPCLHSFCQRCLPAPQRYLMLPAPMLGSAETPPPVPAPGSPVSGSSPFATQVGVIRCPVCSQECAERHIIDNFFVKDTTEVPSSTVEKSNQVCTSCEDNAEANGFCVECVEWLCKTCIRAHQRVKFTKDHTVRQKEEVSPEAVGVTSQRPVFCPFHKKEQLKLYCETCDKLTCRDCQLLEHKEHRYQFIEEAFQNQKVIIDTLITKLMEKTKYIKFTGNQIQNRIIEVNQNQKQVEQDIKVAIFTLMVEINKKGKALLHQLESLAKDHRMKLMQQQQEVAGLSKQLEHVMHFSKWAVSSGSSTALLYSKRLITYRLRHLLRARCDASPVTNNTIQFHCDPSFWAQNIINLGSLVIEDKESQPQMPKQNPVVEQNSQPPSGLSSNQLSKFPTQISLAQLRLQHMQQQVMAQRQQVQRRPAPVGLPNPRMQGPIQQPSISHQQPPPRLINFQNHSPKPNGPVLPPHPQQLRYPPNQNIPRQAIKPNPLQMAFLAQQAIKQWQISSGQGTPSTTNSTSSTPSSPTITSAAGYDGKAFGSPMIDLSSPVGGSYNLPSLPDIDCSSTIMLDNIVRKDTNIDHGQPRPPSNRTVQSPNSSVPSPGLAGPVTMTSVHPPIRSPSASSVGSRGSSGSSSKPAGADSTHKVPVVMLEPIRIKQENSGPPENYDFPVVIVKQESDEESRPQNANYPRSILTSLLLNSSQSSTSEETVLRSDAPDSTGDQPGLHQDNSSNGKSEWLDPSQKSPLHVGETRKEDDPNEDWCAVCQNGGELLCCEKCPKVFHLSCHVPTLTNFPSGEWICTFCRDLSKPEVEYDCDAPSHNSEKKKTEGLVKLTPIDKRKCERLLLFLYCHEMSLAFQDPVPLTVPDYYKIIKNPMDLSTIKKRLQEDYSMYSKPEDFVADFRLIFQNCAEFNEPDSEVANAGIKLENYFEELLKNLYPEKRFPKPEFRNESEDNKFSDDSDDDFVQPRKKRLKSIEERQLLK
To be noted: Compound concentration 20.0 uM, Protein concentration 2.0 uM, Result type QC Liability.

For `COc1cc2nc(C)nc(N[C@H](C)c3cc(N)cc(C(F)(F)F)c3)c2cc1O[C@H]1CCOC1`, the ΔTm was 0 °C in assay [1] and 0.8 °C in assay [2].
For the molecule `Cc1c(N2CCCC2)nc2ccc(Br)cc2c1C(=O)NC[C@H](CCC(=O)O)c1ccccc1Cl`, the ΔTm is -0.88 °C and -3.16 °C in assay [1]; 0.3 °C and -2.24 °C in assay [2].
`CCC(=O)N[C@H]1CC[C@@H](C(=O)N(C)c2ccc(-c3nc4ccccc4o3)cc2)C1`: the figures for the ΔTm in assay [1] and in assay [2] were 0.09 °C and 0.23 °C, respectively.
On the same counts, the results for `CCc1c(-c2ccc3[nH]ncc3c2)cnc(N)c1-c1ccc(O)cc1` are -1.17 °C and -2.74 °C.
Consider `COc1ccc(N(C(=O)Nc2c(C)cccc2C)c2cc(Nc3ccc(N4CCN(C)CC4)cc3)ncn2)c(OC)c1`, for which the results for the ΔTm in assay [1] and in assay [2] were 2.62 °C and 0.7 °C, respectively.
With `CN(C)[C@H]1C[C@H](n2cnc(-c3ccc(F)cn3)c2-c2ccnc3[nH]ccc23)C1`, the ΔTm was -2.13 °C in assay [1] and -2.35 °C in assay [2].
Taken in the same sequence, the figures for `COc1cc(C(=O)O)ncc1C#Cc1ccccc1NS(=O)(=O)c1cccc2c(N(C)C)ccnc12` were 0.26 °C and -2.33 °C.
On the same counts, the results for `NC(=O)c1sc2nc(N3CCC(NC[C@H](O)c4ccccn4)CC3)cc(C(F)(F)F)c2c1N` are -3.3 °C and -3.39 °C.
Taken in the same sequence, the figures for `Cc1ncsc1-c1ccc(CNC(=O)[C@@H]2C[C@H](O)CN2C(=O)[C@@H](NC(=O)C2(F)CC2)C(C)(C)C)c(OCCOc2ccc(CN3CCN(c4cc(-c5ccccc5O)nnc4N)CC3)cc2)c1` (relative stereo) were 14.5 °C and 1.57 °C.
`FC(F)(F)c1ccc(CNc2ccc(Cc3c[nH]c4ncc(Cl)cc34)cn2)cn1`: the values for the ΔTm in assay [1] and in assay [2] were 2 °C and 1.98 °C, respectively.
For the molecule `O=C(Nc1ccccc1C(=O)O)c1cc(S(=O)(=O)c2ccccc2)ccc1Cl`, the figures for the ΔTm in assay [1] and in assay [2] were 2.09 °C and 0.36 °C, respectively.
On the same counts, the results for `Fc1ccc(-c2c3cccc(C(F)(F)F)c3nn2Cc2ccc(F)cc2Cl)cc1` are -3.53 °C and -1.16 °C.
Taken in the same sequence, the figures for `CC(=O)N1CCN([C@H]2CCC[C@@H](NC(=O)c3cc4c(F)ccc(C)c4[nH]3)C2)CC1` were -1.7 °C and -1.5 °C.
Take `CCn1c(-c2nonc2N)nc2cncc(C(=O)N3CC[C@H](N)C3)c21`: the ΔTm was -0.13 °C in assay [1] and -1.91 °C in assay [2].
On the same counts, the results for `C=CC[C@@H]1/C=C(\C)C[C@H](C)C[C@H](OC)[C@H]2O[C@@](O)(C(=O)C(=O)N3CCCC[C@H]3C(=O)O[C@H](/C(C)=C/[C@@H]3CC[C@@H](O)[C@H](OC)C3)[C@H](C)[C@@H](O)CC1=O)[C@H](C)C[C@@H]2OC` are -1.85 °C and -0.9 °C.
Taken in the same sequence, the figures for `CN(C)C/C=C/C(=O)Nc1cccc(S(=O)(=O)N2CCC(NC(=O)c3n[nH]cc3NC(=O)c3c(Cl)cc(Cl)cc3Cl)CC2)c1` were -1.08 °C and 0.7 °C.
As to `N=C(N)NCCC[C@H](NC(=O)CC1(CC(=O)N2CCN(C(c3ccccc3)c3ccccc3)CC2)CCCC1)C(=O)NCc1ccccc1`, the figures for the ΔTm in assay [1] and in assay [2] were -0.62 °C and -1.18 °C, respectively.
With `COc1ccc(S(=O)(=O)N2CCOCC2)cc1Nc1ccc2c(n1)N(C1CCOCC1)[C@H](C)C(=O)N2C`, the ΔTm in assay [1] is 5.07 °C; in assay [2] it was -1.05 °C.
On the same counts, the results for `CNC(=O)COc1cc2cc(Nc3nc(N4C[C@H](C)C[C@H](C)C4)ncc3Cl)ccc2n(C)c1=O` are -0.33 °C and 0.23 °C.
With `CN(C)CCCNc1ccnc(Nc2cccc(Cl)c2)n1`, the ΔTm in assay [1] is -2.63 °C; in assay [2], -4.21 °C.
`CSc1nc2c(c(=O)n(C)c(=O)n2C)n1C`: the figures for the ΔTm in assay [1] and in assay [2] were -3.81 °C and -0.92 °C, respectively.
On the same counts, the results for `Cc1nc2ccc(Oc3ccc(F)cc3)cc2c(=O)n1C[C@H]1CCCN(C(C)C)C1` are 0.67 °C and 0.18 °C.
Turning to `CN1CCN(C(=O)c2ccc(N(C)c3ncc(C(F)(F)F)c(N[C@@H]4CCC[C@@H]4C(N)=O)n3)cc2)CC1`, the figures for the ΔTm in assay [1] and in assay [2] were -1.86 °C and 0.25 °C, respectively.
Taken in the same sequence, the figures for `CNC(=O)c1c[nH]c2ccc(Nc3nccc(-c4ccccn4)n3)cc12` were -1.78 °C and -0.94 °C.
On the same counts, the results for `CCC(C)(C)CC[C@H](NC(=O)N1CCOCC1)C(=O)NC1(C#N)CCN(C)CC1` are -0.41 °C and 0.53 °C.
Taken in the same sequence, the figures for `Nc1ncnc2c1c(I)cn2[C@@H]1O[C@H](CO)[C@@H](O)[C@H]1O` were -1.9 °C and -4 °C.
Regarding `COc1ccc(CC[C@@H](OC(=O)[C@H]2CCCCN2C(=O)[C@@H](c2cc(OC)c(OC)c(OC)c2)C2CCCCC2)c2cccc(OCCN3CCOCC3)c2)cc1OC`, the ΔTm in assay [1] is -4.83 °C; in assay [2] it was -1.63 °C.
On the same counts, the results for `N#Cc1cccc(-c2c[nH]c3ncnc(N4CCOCC4)c23)c1` are -2.27 °C and -2.93 °C.
For `Cn1cnc(Cn2ccc3ccc(CNCc4[nH]c5ccccc5c4[C@H]4NC(=O)c5ccc(O)cc54)cc32)c1`, the figures for the ΔTm in assay [1] and in assay [2] were 0.36 °C and 0.2 °C, respectively.
On to `CC(C)(C[C@H]1CN(S(=O)(=O)c2cccc(C(F)(F)F)c2)c2cc(-c3cc(F)cc(OC(F)F)c3)ccc2O1)C(=O)O`, for which the results for the ΔTm in assay [1] and in assay [2] were -6.18 °C and -2.16 °C, respectively.
As for `CN1CCc2cc(Nc3ncc(C(F)(F)F)c(NCc4cc[nH]n4)n3)ccc2C1`, the ΔTm in assay [1] was -1.83 °C; in assay [2], -1.85 °C.
With `CC1(C)Oc2ncnc(N)c2N=C1c1ccc([C@H]2CC[C@H](CC(=O)O)CC2)cc1`, the ΔTm is -1.69 °C in assay [1] and -0.57 °C in assay [2].
On to `CNC(=O)COc1cc2cc(Nc3nc(N4CCC(C(=O)N(C)C)CC4)ncc3Cl)cc(OC)c2n(C)c1=O`, for which the ΔTm in assay [1] was -1.01 °C; in assay [2], -0.08 °C.
